# Source: paper PMC4336329 (PLoS ONE, 2015)
# In all, about 310,000 compounds went through this assay and about 14,000 (4.5%) showed an effect of 50% or more. Effects have a minus sign here. The entries come from a sample that favours strong results as a whole.
# Molecular target: human ether-à-go-go-related gene (hERG) potassium channel (human, UniProt Q12809)
# Experiment: primary screen, population patch clamp on CHO cells stably expressing hERG; higher = less effect of the substance
# 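Note: peak tail current of the secondary pulse compared with the same well before compound.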
# Sequence of human ether-à-go-go-related gene (hERG) potassium channel (Q12809 whole entry, looked up): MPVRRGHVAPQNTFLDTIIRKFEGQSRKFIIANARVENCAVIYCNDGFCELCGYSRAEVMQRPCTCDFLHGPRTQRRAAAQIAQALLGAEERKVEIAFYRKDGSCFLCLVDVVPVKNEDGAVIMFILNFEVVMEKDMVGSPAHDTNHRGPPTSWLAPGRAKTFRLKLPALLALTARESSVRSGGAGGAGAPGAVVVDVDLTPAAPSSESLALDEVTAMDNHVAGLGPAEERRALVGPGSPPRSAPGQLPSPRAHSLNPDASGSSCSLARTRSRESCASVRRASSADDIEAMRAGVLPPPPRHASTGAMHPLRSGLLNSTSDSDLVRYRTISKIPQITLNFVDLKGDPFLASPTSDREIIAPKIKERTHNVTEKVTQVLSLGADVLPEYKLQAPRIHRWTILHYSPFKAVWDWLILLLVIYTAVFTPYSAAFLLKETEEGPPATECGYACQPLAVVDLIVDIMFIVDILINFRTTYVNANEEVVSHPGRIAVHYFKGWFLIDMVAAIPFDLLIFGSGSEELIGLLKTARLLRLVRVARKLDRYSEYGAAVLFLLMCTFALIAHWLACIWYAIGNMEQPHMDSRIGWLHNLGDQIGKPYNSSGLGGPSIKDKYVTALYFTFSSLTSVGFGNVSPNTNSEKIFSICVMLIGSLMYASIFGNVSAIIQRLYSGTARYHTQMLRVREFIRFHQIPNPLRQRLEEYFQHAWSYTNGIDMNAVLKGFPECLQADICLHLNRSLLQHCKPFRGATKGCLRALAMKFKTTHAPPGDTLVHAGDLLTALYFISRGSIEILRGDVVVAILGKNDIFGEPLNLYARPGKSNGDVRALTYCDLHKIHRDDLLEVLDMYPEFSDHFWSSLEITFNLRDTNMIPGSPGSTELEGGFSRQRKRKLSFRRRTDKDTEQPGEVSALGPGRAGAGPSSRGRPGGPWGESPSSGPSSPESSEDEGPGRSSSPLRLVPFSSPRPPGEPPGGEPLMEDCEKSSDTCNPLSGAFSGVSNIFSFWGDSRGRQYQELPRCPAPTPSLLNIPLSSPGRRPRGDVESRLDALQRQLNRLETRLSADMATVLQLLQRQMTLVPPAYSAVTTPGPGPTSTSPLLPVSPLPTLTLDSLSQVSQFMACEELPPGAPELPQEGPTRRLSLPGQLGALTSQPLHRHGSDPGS
row,Compound,"hERG current change (%, negative = inhibition) at 10uM [%]"
1,CC1=NN(c2cccc(F)c2)C(=O)/C1=C/c1ccc(N(C)C)cc1,6.38
2,NC(=O)C1(N2CCCCC2)CCN(C2CC(=O)N(Cc3cccs3)C2=O)CC1 (centres unmarked),6.12
3,CCOC(=O)c1c(CN2CCOCC2)oc2ccc(OC(C)=O)cc12,13.9
4,Cn1nc(C(=O)N2CCOCC2)c([N+](=O)[O-])c1C(=O)N1CCOCC1,-54.4
5,Cc1cc(C(=O)Nc2ccc3ccccc3c2)oc1C,-68.1
6,O=C(ONC1=NCCCCC1)c1cccc([N+](=O)[O-])c1,0.994
7,O=C1CN(C(=O)COC(=O)CNC(=O)c2ccc(Cl)cc2)c2ccccc2N1,-6.75
8,O=C(/C=C/C=C/c1ccc2c(c1)OCO2)N1CCCCC1,-8.23
9,COc1cc(S(=O)(=O)N2CCN(C(=O)c3ccco3)CC2)c(OC)cc1C,6.03
10,O=C(c1cccc(-n2cccc2)c1)N1CCN(S(=O)(=O)c2ccccc2)CC1,-32
11,CCN(CC)C(=O)N1CCN(c2c([N+](=O)[O-])c(=O)oc3ccccc23)CC1,-25.7
12,O=[N+]([O-])c1ccc(NCCCNS(=O)(=O)c2ccccc2)cc1,-64.7
13,C/C=C\C=C\C(=O)N1CC2(CC(c3cccc(NC(=O)COc4ccc(Cl)cc4)c3)=NO2)C[C@H]1C(N)=O (some centres unmarked),-76.9
14,Cc1ccc(CS(=O)(=O)c2ccc(C(=O)N3CCN(c4ccccn4)CC3)cc2[N+](=O)[O-])cc1,-43.9
15,COc1ccc(CCN(Cc2cc3cccc(C)c3[nH]c2=O)C(=O)NC2CCCCC2)cc1OC,-25
16,COc1ccc(-c2cc(C(=O)NC3CC3)c3ccccc3n2)cc1,-64.5
17,Cc1ccc(C(=O)NCc2n[nH]c(=S)n2-c2ccccc2)cc1[N+](=O)[O-],7.76
18,CN1CCN(C2=Cc3ccc(Cl)cc3Sc3ccc(F)cc32)CC1.CS(=O)(=O)O.O,-14.8
19,O=C(NS(=O)(=O)Oc1ccc(Cl)cc1)OC[C@@H]1CCCN2CCCC[C@H]12,28.2
20,COc1ccc(-c2cc(C(=O)N(C)CCc3ccc(OC)c(OC)c3)c3ccccc3n2)cc1,-29.4
21,CC(C)CC(NC(=O)C1CCC(C)CC1)C(=O)NCc1ccccn1 (centres unmarked),18
22,Cn1c(=O)c2c(nc(CN3CCc4ccccc4C3)n2Cc2ccc(Cl)cc2)n(C)c1=O,0.125
23,N#Cc1ccc(CSc2nnc(-c3cccs3)n2-c2ccccc2)cc1,-72.7
24,CCN(CC)CCNC1=NCCn2c1cc1cc(OC)ccc12.Cl,-66.6
25,C/C(=N\NC(=O)c1cccs1)C(C)(C)C,5.21
26,CCCCOc1cc(C)nc(NCc2ccccc2)n1,5.5
27,CN(C)CCCNC(=O)c1cc(C(=O)C2CCCCC2)c[nH]1,-3.99

row,Compound,"hERG current change (%, negative = inhibition) at 10uM [%]"
1,Brc1ccc([C@H]2CN3CCSC3=N2)cc1.O=C(O)C(=O)O,-35.7
2,COc1cccc(-c2ccc(NC(=O)C3CCCN(Cc4ccc(CO)o4)C3)cc2)c1 (centres unmarked),2.83
3,CCN(Cc1cccc(OC)c1)CC1CCCN(CCc2cccc(OC)c2)C1 (centres unmarked),-47.3
4,CC1(C)Cc2ccccc2-c2nnc(SCC(=O)N3CCN(c4ccccc4)CC3)n21,-73.7
5,O=C(N/N=C/c1cccnc1)c1ccccc1Cl,14.2
6,COCc1ccc(C(=O)N(C)CC2CCCN(CCc3ccccc3F)C2)o1 (centres unmarked),-41
7,Cc1ccc(C(=O)Nc2ccc(S(=O)(=O)N3CCN(C)CC3)cc2)o1,5.28
8,Cc1cc(N)n(Cc2cccs2)n1,-2.95
9,CCOC(=O)c1[nH]c2ccc(OC)cc2c1NC(=O)CCN1CCCC(C)C1 (centres unmarked),-36.9
10,CCOC(=O)C1C(=O)Nc2nc(C)nn2C1c1ccccc1 (centres unmarked),14.4
11,COc1cccc(CN2CCN(Cc3ccc(O)c(OC)c3)CC2CCO)c1 (centres unmarked),-5.76
12,COc1ccc(-c2cn(CCO)c(-c3ccc(Cl)nc3)n2)cc1,-9.71
13,O=C(O)CN1CCN(C(c2ccccc2)c2ccccc2)CC1,30.4
14,Cc1ccc(NS(=O)(=O)c2ccc(-c3ccc(=O)[nH]n3)o2)cc1N(C)C,1.5
15,O=C(O)c1ccccc1C(=O)N1N=C(c2ccccc2)CC1c1ccccc1O (centres unmarked),6.81
16,O=C(O)C(=O)O.O=[N+]([O-])c1ccc(OCCN2CCCCCC2)cc1,-86.1
17,COc1ccc(CCNC(=O)[C@@H](NC(=O)N2CCn3c2nc2ccccc23)C(C)C)cc1OC,-14.3
18,CC(=O)CCc1c[nH]c2c(C(=O)O)cccc12,5.11
19,CC(C)c1c(C(=O)N/N=C/c2ccc(-c3ccccc3)cc2)nnn1-c1nonc1N,26.6
20,O=C(C#Cc1ccccc1)Nc1ccc(F)cc1,10.1
21,O=C(CN1CCCCCCC1)Nc1ccc(Cl)cc1Cl,35.9
22,Cc1ccc(C(=O)c2cc([N+](=O)[O-])ccc2N2CCCCC2)cc1C,6.24
23,CCN(CC)C(=O)CSc1nc2ccccc2c(=O)[nH]1,12.5
24,O=C(Nc1ccc(Cl)c([N+](=O)[O-])c1)c1cnccn1,-10.4
25,CCCCn1c2ccc(F)cc2c2nnc(NN)nc21,-44.9
26,Cc1ccc(C)c2c1cc(C)c1nnc(SCC(=O)Nc3nc4c(s3)CCCC4)n12,1.01
